According to PubChem BioAssay (Tox21):
Values without a mark were called inactive. Records with an inconclusive call do not appear. Entries that show only a call come without a potency. The source made the active and inactive calls. Unless noted, the call rests on the fitted dose curve; in most records, active means well fitted curve in the direction sought with a large enough effect in the repeat runs; inconclusive means weak or mixed curves; inactive means no such curve, though single readings can be large; an effect the other way counts as inactive or inconclusive.

Assays:
[1] = qHTS assay to identify small molecule HDAC inhibitors - cell viability counter screen (AID 1259365); further: series mostly up to about 92 µM; nearly all actives have a fitted effect of over 50% in size
In short: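 Luminescence from CellTiter-Glo, developed 30min at room temperature, reports viability of wild-type HCT-116 cells treated 2hr with compounds at 37 C and 5% CO2 after overnight plating.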

[2] = qHTS assay to identify small molecule agonists of the sonic hedgehog signaling (Shh) pathway - cell viability counter screen (AID 1259366); further: nearly all actives have a fitted effect of over 50% in size
In short: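 Cytotoxicity counter screen run in the same wells as the Shh reporter assay. NIH/3T3 cells carrying a Gli1 response element–driven luciferase were treated with DMSO-dissolved compounds for 24hr, and live-cell protease activity was measured with CellTiter-Fluor.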

[3] = qHTS assay to identify small molecule antagonists of the sonic hedgehog signaling (Shh) pathway - cell viability counter screen (AID 1259367); further: nearly all actives have a fitted effect of over 55% in size
In short: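 Seed 3T3 Gli1-Luc cells at 2,000 per well; incubate 4 hr; add compound in DMSO, then conditioned medium; incubate at 37C with 5% CO2; add CellTiter-Fluor after 23 hr; read fluorescence 1 hr later.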

[4] = qHTS assay to identify small molecule agonists of the sonic hedgehog signaling (Shh) pathway (AID 1259368; calls by dose curve; further: series mostly up to about 92 µM; nearly all actives have a fitted effect of over 15% in size)
In short: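 NIH/3T3-derived 3T3Gli1-Luc cells carrying a stably integrated Gli1 response element–firefly luciferase reporter were plated, left 4 hr at 37 C, then given compounds in DMSO for 24 hr. Luminescence was read 30 min after adding luciferase reagent.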

[5] = target: Estrogen receptor beta (Homo sapiens) (UniProt Q92731); test: qHTS assay to identify small molecule agonists of the estrogen receptor beta (ER-beta) signaling pathway (AID 1259377; active means well fitted activation curve with a large enough effect in the signal ratio in the repeat runs, not every such curve was filed as active; the % refers to the signal ratio)
In short: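 HEK293T ER-beta-UAS-bla; 2% charcoal-stripped FBS; cells pre-incubated 6 hr, compound 16 hr, 37C/5% CO2; LiveBLAzer B/G FRET substrate 2 h RT; fluorescence intensity read.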

[6] = target: Estrogen receptor beta (Homo sapiens) (UniProt Q92731); test: qHTS assay to identify small molecule antagonists of the estrogen receptor beta (ER-beta) signaling pathway (AID 1259378; active means well fitted inhibition curve with a large enough effect in the signal ratio in the repeat runs, not every such curve was filed as active; the % refers to the signal ratio)
In short: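 ER-beta-UAS-bla HEK293T cells in 2% charcoal-stripped FBS medium treated with compound plus 1nM final 17-beta-estradiol for 16 hr at 37C. Beta-lactamase reporter read by FRET substrate fluorescence after 2 hours at room temperature.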

[7] = qHTS assay to identify small molecule agonists of the androgen receptor (AR) signaling pathway in the presence of an antagonist - cell viability counter screen (AID 1259379); further: series mostly up to about 92 µM; nearly all actives have a fitted effect of over 25% in size
In short: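 MDA-kb2 human breast carcinoma cells (stable MMTV-luciferase, AR/GR responsive) were seeded 3,000 cells/well, pre-incubated 5 hr at 37C without CO2, then given 3.0uM nilutamide and compounds at 15 concentrations for 16 hr. Viability was read by CellTiter-Fluor fluorescence.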

[8] = target: Estrogen receptor (Homo sapiens) (UniProt P03372); test: qHTS assay to identify small molecule agonists of the estrogen receptor alpha (ER-alpha) signaling pathway in the presence of an antagonist (AID 1259383; calls by dose curve; further: top concentration of the series differs between compounds; nearly all actives have a fitted effect of over 15% in size)
In short: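 VM7Luc4E2 cells (endogenous full-length ER-alpha, 4×ERE-luciferase) were precultured 5 days in phenol red-free medium with 10% charcoal-stripped FBS, given 10.0nM ICI-182,780 (final), then treated with compounds at 15 concentrations for 22hr at 37C; luminescence read with ONE-Glo.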

[9] = qHTS assay to identify small molecule agonists or antagonists of the thyroid stimulating hormone receptor (TSHR) signaling pathway - wild type cell line counter screen (AID 1259384; calls by dose curve)
In short: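 Wild-type Hek293 cells, 800/well, 18 h at 37C, then compound with Ro20-1724 for 30 min RT. cAMP by HTRF (cAMP-d2/anti-cAMP cryptate), 1 h RT, fluorescence read. 15 concentrations, triplicates.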

[10] = qHTS assay to identify small molecule agonists of the estrogen receptor alpha (ER-alpha) signaling pathway in the presence of an antagonist - cell viability counter screen (AID 1259386);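 further: series mostly up to about 92 µM; cells exposed to compounds for 22 h at 37 °C before the viability read; nearly all actives have a fitted effect of over 30% in size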
In short: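 VM7Luc4E2 cells (endogenous full-length ER-alpha, 4×ERE-luciferase) were held 5 days in phenol red-free medium with 10% charcoal-stripped FBS, plated, then given 10.0nM ICI-182,780 and compounds at 15 concentrations for 22hr at 37C; viability read by CellTiter-Fluor fluorescence.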

[11] = target: Progesterone receptor (Homo sapiens) (UniProt P06401); test: qHTS assay to identify small molecule agonists of the progesterone receptor (PR) signaling pathway (AID 1346784; calls by dose curve; further: nearly all actives have a fitted effect of over 30% in size)
In short: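 Beta-lactamase reporter read-out: after 16 hr compound treatment at 37C and a further 2 hr at room temperature with LiveBLAzer B/G FRET substrate, fluorescence was measured in PR-UAS-bla HEK 293T cells grown in 2% charcoal-stripped serum.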

[12] = target: Progesterone receptor (Homo sapiens) (UniProt P06401); test: qHTS assay to identify small molecule antagonists of the progesterone receptor (PR) signaling pathway (AID 1346795; active means well fitted inhibition curve with a large enough effect in the signal ratio in the repeat runs, not every such curve was filed as active; the % refers to the signal ratio)
In short: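 Read-out is fluorescence from the LiveBLAzer B/G FRET substrate, cleaved by a UAS-controlled beta-lactamase in PR-UAS-bla HEK293T cells after 16 hr exposure to compound plus 1 nM promegestone (final), followed by 2 hr at room temperature.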

[13] = qHTS assay to identify small molecule antagonists of the progesterone receptor (PR) signaling pathway - cell viability counter screen (AID 1346798);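 further: HEK293T PR-UAS-bla cells stimulated with the agonist R5020; series mostly up to about 92 µM; nearly all actives have a fitted effect of over 50% in size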
In short: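 HEK293T PR-UAS-bla, 2% charcoal-stripped FBS; 4 hr pre-plate; cpd + R5020, 16 h 37C; LiveBLAzer read first; then CellTiter-Glo 30 min RT, luminescence.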

[14] = qHTS assay to identify small molecule agonists of the progesterone receptor (PR) signaling pathway - cell viability counter screen (AID 1346799; calls by dose curve; further: nearly all actives have a fitted effect of over 45% in size)
In short: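 Luminescence from CellTiter-Glo, added after the beta-lactamase FRET read in the same wells, gave cytotoxicity in PR-UAS-bla HEK293T cells treated with compounds for 16 hr at 37C.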

[15] = qHTS assay to identify small molecule antagonists of the TGF-beta/Smad signaling pathway - cell viability counter screen (AID 1346824); further: nearly all actives have a fitted effect of over 50% in size
In short: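 SBE-bla HEK 293T cells, incubated overnight, then compound plus 0.25 ng/mL TGF-beta1 (stock added) for 5 hr at 37 C. Viability was read in the same wells by CellTiter-Glo luminescence after 30 min at room temperature.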

[16] = qHTS assay to identify small molecule antagonists of the sonic hedgehog signaling (Shh) pathway (AID 1259369; calls by dose curve; further: nearly all actives have a fitted effect of over 45% in size; further: potency means the concentration at half of the fitted maximal effect)
In short: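 NIH/3T3-derived 3T3Gli1-Luc cells with stably integrated Gli1-Luc reporter were preincubated 4hr at 37 C, then given compounds in DMSO plus Shh conditioned medium and incubated 24hr. Firefly luciferase luminescence read after 30min reagent at room temperature.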

[17] = qHTS assay to identify small molecule agonists of the estrogen receptor beta (ER-beta) signaling pathway - cell viability counter screen (AID 1259380); further: nearly all actives have a fitted effect of over 30% in size; further: potency means the concentration at half of the fitted maximal effect
In short: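 ER-beta-UAS-bla HEK293T cells in medium with 2% charcoal-stripped FBS were preincubated 6 hr at 37C, dosed with compound in DMSO for 16 hr, then after the bla read, CellTiter-Glo was added for 30 min at room temperature; luminescence recorded.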

[18] = qHTS assay to identify small molecule antagonists of the estrogen receptor beta (ER-beta) signaling pathway - cell viability counter screen (AID 1259382); further: series mostly up to about 92 µM; nearly all actives have a fitted effect of over 55% in size
In short: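 ER-beta-UAS-bla HEK293T cells (2,000/well, 2% charcoal-stripped FBS) were pre-incubated 6 hr at 37C, then given compound plus 1nM final 17-beta-estradiol for 16 hr. Viability was read in the same wells by CellTiter-Glo luminescence after 30 min at room temperature.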

[19] = target: Thyrotropin receptor (Homo sapiens) (UniProt P16473); test: qHTS assay to identify small molecule antagonists of the thyroid stimulating hormone receptor (TSHR) signaling pathway (AID 1259385; calls by dose curve; further: nearly all actives have a fitted effect of over 20% in size)
In short: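 TSHR-HEK293 cells (800/well) plated 18 h, then compounds with Ro20-1724 and TSH at 1.5 ng/mL final, 30 min at room temperature. cAMP quantified by HTRF (cAMP-d2/anti-cAMP-cryptate, 1 h); 15 concentrations in triplicate.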

[20] = target: Androgen receptor (Homo sapiens) (UniProt P10275); test: qHTS assay to identify small molecule agonists of the androgen receptor (AR) signaling pathway in the presence of an antagonist (AID 1259381; calls by dose curve; further: nearly all actives have a fitted effect of over 15% in size)
In short: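 MDA-kb2 human breast carcinoma cells carrying an MMTV-luciferase reporter (AR- and GR-responsive) were treated with compounds at 15 concentrations plus 3.0uM final nilutamide for 16hr at 37C without CO2; luminescence was read after ONE-Glo addition.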

Chain of Estrogen receptor beta (Homo sapiens) (Q92731 whole entry, looked up): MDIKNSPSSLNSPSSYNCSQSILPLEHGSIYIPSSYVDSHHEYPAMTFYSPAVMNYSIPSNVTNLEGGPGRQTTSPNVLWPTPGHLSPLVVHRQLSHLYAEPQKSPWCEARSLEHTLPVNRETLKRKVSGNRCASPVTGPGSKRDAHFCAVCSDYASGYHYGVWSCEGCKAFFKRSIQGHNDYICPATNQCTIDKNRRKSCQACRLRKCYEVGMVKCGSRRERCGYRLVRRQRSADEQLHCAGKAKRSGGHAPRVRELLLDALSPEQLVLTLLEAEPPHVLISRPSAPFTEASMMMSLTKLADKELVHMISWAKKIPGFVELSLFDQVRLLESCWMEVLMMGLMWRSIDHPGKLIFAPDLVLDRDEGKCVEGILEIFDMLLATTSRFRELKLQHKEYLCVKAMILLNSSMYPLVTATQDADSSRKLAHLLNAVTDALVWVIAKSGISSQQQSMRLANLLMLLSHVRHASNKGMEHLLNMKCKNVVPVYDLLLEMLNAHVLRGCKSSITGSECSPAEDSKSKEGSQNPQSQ
Chain of Androgen receptor (Homo sapiens) (P10275 whole entry, looked up): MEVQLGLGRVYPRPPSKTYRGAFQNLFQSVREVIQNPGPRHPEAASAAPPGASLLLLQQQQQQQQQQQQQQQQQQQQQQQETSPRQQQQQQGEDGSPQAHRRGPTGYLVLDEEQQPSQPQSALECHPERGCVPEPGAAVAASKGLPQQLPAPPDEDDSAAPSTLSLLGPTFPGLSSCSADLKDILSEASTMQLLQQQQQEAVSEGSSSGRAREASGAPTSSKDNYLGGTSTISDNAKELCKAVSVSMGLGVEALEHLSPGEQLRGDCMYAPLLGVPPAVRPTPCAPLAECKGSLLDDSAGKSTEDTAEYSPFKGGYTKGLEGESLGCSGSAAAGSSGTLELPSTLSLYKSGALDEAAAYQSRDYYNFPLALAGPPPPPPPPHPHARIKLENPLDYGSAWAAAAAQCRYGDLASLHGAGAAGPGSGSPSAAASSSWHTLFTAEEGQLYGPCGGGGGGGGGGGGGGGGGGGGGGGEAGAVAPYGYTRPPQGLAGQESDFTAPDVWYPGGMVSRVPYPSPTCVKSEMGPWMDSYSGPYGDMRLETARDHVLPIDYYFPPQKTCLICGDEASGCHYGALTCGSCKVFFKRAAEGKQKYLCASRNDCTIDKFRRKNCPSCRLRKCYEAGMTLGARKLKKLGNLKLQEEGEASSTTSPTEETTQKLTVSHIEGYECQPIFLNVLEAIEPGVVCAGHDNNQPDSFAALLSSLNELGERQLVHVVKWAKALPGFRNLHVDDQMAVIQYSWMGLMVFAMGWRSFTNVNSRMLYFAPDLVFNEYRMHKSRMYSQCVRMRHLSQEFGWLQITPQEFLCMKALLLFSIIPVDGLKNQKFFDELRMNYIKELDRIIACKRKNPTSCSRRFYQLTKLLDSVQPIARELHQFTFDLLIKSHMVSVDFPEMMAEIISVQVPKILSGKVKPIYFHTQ
Chain of Progesterone receptor (Homo sapiens) (P06401 whole entry, looked up): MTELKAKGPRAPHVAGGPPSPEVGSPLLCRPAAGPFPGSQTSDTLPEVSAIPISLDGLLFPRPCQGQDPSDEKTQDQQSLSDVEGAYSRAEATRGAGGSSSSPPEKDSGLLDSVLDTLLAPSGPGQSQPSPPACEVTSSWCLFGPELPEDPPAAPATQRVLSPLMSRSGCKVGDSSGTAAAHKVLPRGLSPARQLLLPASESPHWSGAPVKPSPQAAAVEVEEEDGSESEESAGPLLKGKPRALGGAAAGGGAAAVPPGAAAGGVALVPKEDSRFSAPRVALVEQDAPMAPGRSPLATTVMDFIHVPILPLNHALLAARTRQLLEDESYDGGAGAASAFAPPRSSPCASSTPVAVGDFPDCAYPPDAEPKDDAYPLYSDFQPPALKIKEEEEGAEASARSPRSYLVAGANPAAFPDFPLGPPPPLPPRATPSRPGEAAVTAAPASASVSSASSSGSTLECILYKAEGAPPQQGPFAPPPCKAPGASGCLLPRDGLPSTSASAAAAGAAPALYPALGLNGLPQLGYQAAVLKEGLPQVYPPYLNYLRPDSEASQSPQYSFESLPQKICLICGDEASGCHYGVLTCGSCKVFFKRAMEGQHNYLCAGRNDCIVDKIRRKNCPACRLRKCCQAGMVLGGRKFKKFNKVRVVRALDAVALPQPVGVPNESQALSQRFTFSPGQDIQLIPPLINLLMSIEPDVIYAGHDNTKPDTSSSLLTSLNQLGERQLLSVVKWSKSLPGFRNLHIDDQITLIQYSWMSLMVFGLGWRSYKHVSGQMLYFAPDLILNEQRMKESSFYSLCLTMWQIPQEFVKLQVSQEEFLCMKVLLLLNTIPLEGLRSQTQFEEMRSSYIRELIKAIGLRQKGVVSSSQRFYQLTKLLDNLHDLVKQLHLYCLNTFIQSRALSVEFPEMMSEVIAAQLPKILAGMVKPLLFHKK
Chain of Thyrotropin receptor (Homo sapiens) (P16473 whole entry, looked up): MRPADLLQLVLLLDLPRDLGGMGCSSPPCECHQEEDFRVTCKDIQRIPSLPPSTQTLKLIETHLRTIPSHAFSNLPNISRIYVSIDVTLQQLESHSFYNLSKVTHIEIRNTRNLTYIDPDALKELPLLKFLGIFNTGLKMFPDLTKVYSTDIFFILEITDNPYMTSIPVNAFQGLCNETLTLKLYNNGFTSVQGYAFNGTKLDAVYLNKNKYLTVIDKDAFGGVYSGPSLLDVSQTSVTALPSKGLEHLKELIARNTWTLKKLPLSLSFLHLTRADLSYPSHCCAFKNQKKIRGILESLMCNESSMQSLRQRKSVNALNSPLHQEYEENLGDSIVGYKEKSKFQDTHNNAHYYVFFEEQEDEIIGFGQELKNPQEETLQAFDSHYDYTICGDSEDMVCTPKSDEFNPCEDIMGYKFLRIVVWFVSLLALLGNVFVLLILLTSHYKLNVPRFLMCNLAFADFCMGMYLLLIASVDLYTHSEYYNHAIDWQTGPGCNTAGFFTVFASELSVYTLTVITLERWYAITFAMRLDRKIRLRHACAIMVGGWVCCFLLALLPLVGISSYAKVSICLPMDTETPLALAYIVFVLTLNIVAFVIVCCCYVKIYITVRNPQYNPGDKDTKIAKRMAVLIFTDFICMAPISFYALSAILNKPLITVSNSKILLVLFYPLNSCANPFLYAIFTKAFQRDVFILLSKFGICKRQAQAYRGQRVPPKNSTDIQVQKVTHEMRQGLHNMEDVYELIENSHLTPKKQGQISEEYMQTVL
Chain of Estrogen receptor (Homo sapiens) (P03372 whole entry, looked up): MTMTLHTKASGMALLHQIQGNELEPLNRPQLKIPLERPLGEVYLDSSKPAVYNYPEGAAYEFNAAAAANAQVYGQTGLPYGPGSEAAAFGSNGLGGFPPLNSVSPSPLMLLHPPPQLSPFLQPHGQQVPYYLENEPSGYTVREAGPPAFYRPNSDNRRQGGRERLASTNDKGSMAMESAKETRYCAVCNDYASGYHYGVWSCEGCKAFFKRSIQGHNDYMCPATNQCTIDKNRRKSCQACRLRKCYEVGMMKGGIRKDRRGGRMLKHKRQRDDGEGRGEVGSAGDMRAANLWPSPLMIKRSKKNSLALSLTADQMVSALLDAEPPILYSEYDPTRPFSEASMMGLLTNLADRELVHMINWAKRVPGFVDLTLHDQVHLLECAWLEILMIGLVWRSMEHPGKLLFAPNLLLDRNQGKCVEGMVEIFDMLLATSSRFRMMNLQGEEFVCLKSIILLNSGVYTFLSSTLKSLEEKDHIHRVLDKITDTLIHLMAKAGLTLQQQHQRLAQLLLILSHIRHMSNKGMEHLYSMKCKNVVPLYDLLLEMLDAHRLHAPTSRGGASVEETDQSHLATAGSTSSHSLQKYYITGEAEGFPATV

In the case of `Cc1nc2ccc(Cl)cc2[nH]1`, the outcome [1] is reported as “inactive”, the outcome [2] is reported as “inactive” and the outcome [3] is reported as “inactive”. The outcome [4] was “inactive”, the Potency [5] was “inactive” and the outcome [6] was “inactive”. For the same molecule, the outcome [7] was “inactive”, the Potency [8] was “inactive” and the outcome [9] was “inactive”. For the same molecule, the outcome [10] was “inactive”, the Potency [11] was “inactive” and the Potency [12] was “inactive”. The outcome [13] was “inactive”, the Potency [14] was “inactive” and the outcome [15] was “inactive”.

Work on `N=C(N)N1CCc2ccccc2C1` yielded an activity change, negative = cytotoxicity [1] of -4.02% [at 8.39 µM], a viability change, negative = cytotoxic [2] of 2.39% [at 8.39 µM] and a viability change, negative = cytotoxic [3] of 3.14% [at 8.39 µM]. For the same molecule, the activity change [4] was 0.863% [at 8.39 µM], the activity change, negative = inhibition [16] was 18.9% [at 8.39 µM] and the activity change, negative = cytotoxicity [7] was 0.84% [at 8.39 µM]. The activity change, negative = cytotoxicity [17] was 1.92% [at 8.39 µM], the activity change, negative = cytotoxicity [18] was 8.18% [at 8.39 µM] and the cAMP activity change [9] was 4.39% [at 8.39 µM]. The activity change, negative = inhibition [19] was 0.0098% [at 8.39 µM], the activity change, negative = cytotoxicity [10] was -0.402% [at 8.39 µM] and the activity change, negative = inhibition [12] was 5.13% [at 8.39 µM]. For the same molecule, the activity change, negative = cytotoxicity [13] was 3.01% [at 8.39 µM], the activity change, negative = cytotoxicity [14] was 0.346% [at 8.39 µM] and the viability change, negative = cytotoxic [15] was -7.19% [at 6.97 µM].

With `C[C@@H](CN1CC(=O)NC(=O)C1)N1CC(=O)NC(=O)C1` the outcome [1] was “inactive”, the outcome [2] was “inactive” and the outcome [3] was “inactive”. The outcome [4] was “inactive”, the Potency [5] was “inactive” and the outcome [6] was “inactive”. For the same molecule, the outcome [7] was “inactive”, the outcome [20] was “inactive” and the outcome [18] was “inactive”. For the same molecule, the Potency [8] was “inactive”, the outcome [10] was “inactive” and the Potency [11] was “inactive”. The Potency [12] was “inactive”, the outcome [13] was “inactive” and the Potency [14] was “inactive”. The outcome [15] was “inactive”.

In the case of `O=C1c2ccccc2C(=O)N1CO`, the outcome [1] is reported as “inactive”, the outcome [2] is reported as “inactive” and the outcome [4] is reported as “inactive”. For the same molecule, the Potency [16] was “inactive”, the Potency [5] was “inactive” and the outcome [6] was “inactive”. The outcome [7] was “inactive”, the Potency [17] was “inactive” and the outcome [20] was “inactive”. The outcome [18] was “inactive”, the Potency [8] was “inactive” and the outcome [9] was “inactive”. The outcome [19] was “inactive”, the outcome [10] was “inactive” and the Potency [11] was “inactive”. The Potency [12] was “inactive”, the outcome [13] was “inactive” and the Potency [14] was “inactive”. The outcome [15] was “inactive”.

In the case of `CC(C)OC(=O)C(C(=O)OC(C)C)=C1SC=CS1`, the outcome [1] is reported as “inactive”, the outcome [2] is reported as “inactive” and the outcome [3] is reported as “inactive”. For the same molecule, the outcome [4] was “inactive”, the Potency [16] was 4.73 µM (active) and the outcome [7] was “inactive”. The Potency [17] was 18.8 µM (active), the outcome [9] was “inactive” and the outcome [19] was “inactive”. For the same molecule, the outcome [10] was “inactive”, the Potency [11] was “inactive” and the outcome [13] was “inactive”. The outcome [15] was “inactive”.

With `CSC(=O)c1cccc2nnsc12` the outcome [1] was “inactive”, the outcome [2] was “inactive” and the outcome [3] was “inactive”. The outcome [4] was “inactive”, the Potency [16] was “inactive” and the outcome [7] was “inactive”. For the same molecule, the outcome [20] was “inactive”, the Potency [8] was “inactive” and the outcome [9] was “inactive”. For the same molecule, the outcome [19] was “inactive”, the outcome [10] was “inactive” and the Potency [11] was “inactive”. For the same molecule, the outcome [13] was “inactive” and the outcome [15] was “inactive”.

For `CC(C)C(=O)Nc1cccc(C2CN3CCSC3=N2)c1` (configuration not stated), the outcome [1] was “inactive”, the outcome [2] was “inactive” and the outcome [3] was “inactive”. The outcome [4] was “inactive”, the Potency [5] was “inactive” and the outcome [6] was “inactive”. For the same molecule, the outcome [7] was “inactive”, the outcome [20] was “inactive” and the Potency [8] was “inactive”. For the same molecule, the outcome [9] was “inactive”, the outcome [19] was “inactive” and the outcome [10] was “inactive”. For the same molecule, the Potency [11] was “inactive”, the Potency [12] was “inactive” and the outcome [13] was “inactive”. The outcome [15] was “inactive”.

In the case of `O=C(O)CCCCCCCCCC(=O)O`, the outcome [1] is reported as “inactive”, the outcome [2] is reported as “inactive” and the outcome [3] is reported as “inactive”. The outcome [4] was “inactive”, the Potency [5] was “inactive” and the outcome [6] was “inactive”. For the same molecule, the outcome [7] was “inactive”, the Potency [17] was “inactive” and the outcome [20] was “inactive”. The outcome [18] was “inactive”, the Potency [8] was “inactive” and the outcome [9] was “inactive”. For the same molecule, the outcome [19] was “inactive”, the outcome [10] was “inactive” and the Potency [11] was “inactive”. For the same molecule, the Potency [12] was “inactive”, the outcome [13] was “inactive” and the Potency [14] was “inactive”. For the same molecule, the outcome [15] was “inactive”.
